Laboratory results published in PubChem BioAssay (NCATS).
Inconclusive results are not listed. A number with no mark means an inactive call. Calls of active or inactive are those of the source. Calls follow the shape of the dose curve; as a rule, active = well fitted inhibition curve with a large enough effect; inconclusive = small, poorly fitted or top-dose-only effect; inactive = flat fitted curve, though single readings scatter.

Tested on: Dd2
Test: qHTS profiling for inhibitors of Plasmodium falciparum proliferation (AID 504749); also: nearly all actives have a fitted effect of over 60% in size;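 as to activity, negative = inhibition: 0% = DMSO vehicle and full inhibition = artemisinin control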
Conditions: P. falciparum in erythrocytes, SYBR Green DNA, 72 h; series mostly up to 28.7 µM; activity, negative = inhibition: at the top concentration
Summary of the method: (§1)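 Parasite proliferation within erythrocytes, 72 h exposure. Endpoint: SYBR Green I fluorescence after overnight lysis at room temperature. Controls: 0.29 uM artemisinin, DMSO.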
Potency is read from the fitted curve at half-maximal effect.

| Compound | activity, negative = inhibition | Potency |
| --- | --- | --- |
| CC(=O)N1CCN(c2ccc(OC[C@@H]3CO[C@@](Cn4ccnc4)(c4ccc(Cl)cc4Cl)O3)cc2)CC1 | -8.72% | – |
| OC[C@H](S)CS | – | 2.24 µM (active) |
| N[C@H](COP(=O)(O)O)C(=O)O | -3.77% | – |
| C[N+]1(C)[C@@H]2CC(OC(=O)[C@@H](CO)c3ccccc3)C[C@@H]1[C@H]1O[C@H]12 (stereo partly drawn) | -1.8% | – |
| COc1cc2nc(N(C)CCCNC(=O)[C@@H]3CCCO3)nc(N)c2cc1OC | -6.26% [at 12.8 µM] | – |

Tested on: ECU
Test: as above
Conditions: P. falciparum in erythrocytes, SYBR Green DNA, 72 h; series mostly up to 28.7 µM; activity, negative = inhibition: at the top concentration
Summary of the method: as §1

| Compound | activity, negative = inhibition |
| --- | --- |
| N[C@H](COP(=O)(O)O)C(=O)O | 9.12% |
| C[N+]1(C)[C@@H]2CC(OC(=O)[C@@H](CO)c3ccccc3)C[C@@H]1[C@H]1O[C@H]12 (stereo partly drawn) | 1.12% |
| C(=C/c1ccccc1)/CN1CCN(C(c2ccccc2)c2ccccc2)CC1 | -3.2% [at 12.8 µM] |
| COc1cc2nc(N(C)CCCNC(=O)[C@@H]3CCCO3)nc(N)c2cc1OC | 1.95% [at 12.8 µM] |

Tested on: FAB9
Test: as above
Conditions: P. falciparum in erythrocytes, SYBR Green DNA, 72 h; series mostly up to 28.7 µM; activity, negative = inhibition: at the top concentration
Summary of the method: as §1

| Compound | activity, negative = inhibition |
| --- | --- |
| CC(=O)N1CCN(c2ccc(OC[C@@H]3CO[C@@](Cn4ccnc4)(c4ccc(Cl)cc4Cl)O3)cc2)CC1 | -2.2% |
| N[C@H](COP(=O)(O)O)C(=O)O | 8.59% |
| C[N+]1(C)[C@@H]2CC(OC(=O)[C@@H](CO)c3ccccc3)C[C@@H]1[C@H]1O[C@H]12 (stereo partly drawn) | -2.19% |
| C(=C/c1ccccc1)/CN1CCN(C(c2ccccc2)c2ccccc2)CC1 | 2.01% [at 12.8 µM] |
| COc1cc2nc(N(C)CCCNC(=O)[C@@H]3CCCO3)nc(N)c2cc1OC | 8.99% [at 12.8 µM] |

Tested on: GB4
Test: as above
Conditions: P. falciparum in erythrocytes, SYBR Green DNA, 72 h; series mostly up to 28.7 µM; activity, negative = inhibition: at the top concentration
Summary of the method: as §1

| Compound | activity, negative = inhibition |
| --- | --- |
| N[C@H](COP(=O)(O)O)C(=O)O | 2.39% |
| C[N+]1(C)[C@@H]2CC(OC(=O)[C@@H](CO)c3ccccc3)C[C@@H]1[C@H]1O[C@H]12 (stereo partly drawn) | 0.58% |
| COc1cc2nc(N(C)CCCNC(=O)[C@@H]3CCCO3)nc(N)c2cc1OC | -7.5% [at 12.8 µM] |

Tested on: HB3
Test: as above
Conditions: P. falciparum in erythrocytes, SYBR Green DNA, 72 h; series mostly up to 28.7 µM; activity, negative = inhibition: at the top concentration
Summary of the method: as §1

| Compound | activity, negative = inhibition | Potency |
| --- | --- | --- |
| CC(=O)N1CCN(c2ccc(OC[C@@H]3CO[C@@](Cn4ccnc4)(c4ccc(Cl)cc4Cl)O3)cc2)CC1 | -13.7% | – |
| OC[C@H](S)CS | – | 2 µM (active) |
| N[C@H](COP(=O)(O)O)C(=O)O | 7.2% | – |
| C[N+]1(C)[C@@H]2CC(OC(=O)[C@@H](CO)c3ccccc3)C[C@@H]1[C@H]1O[C@H]12 (stereo partly drawn) | 16.4% | – |
| C(=C/c1ccccc1)/CN1CCN(C(c2ccccc2)c2ccccc2)CC1 | -26.9% [at 12.8 µM] | – |
| COc1cc2nc(N(C)CCCNC(=O)[C@@H]3CCCO3)nc(N)c2cc1OC | -0.709% [at 12.8 µM] | – |
